# Where “and” joins values, the source holds several entries; their conditions need not be identical. Identical values can stand only once. Records with an inconclusive call do not appear. Some compounds were tested as several samples or in several runs, with calls that do not always agree. Calls of active or inactive are those of the source. Calls come from the whole dose curve; as a rule, active = well fitted curve in the direction sought with a large enough effect; inconclusive = small, poorly fitted or top-dose-only effect, or another doubt; inactive = no such curve, though single readings can be large; an effect the other way counts as inactive or inconclusive.
# Key:
# [1] = BET inhibitor-based combinations targeting novel dependencies in MECOM-rearranged (r) AML: SET-2 cell line (AID 2202231); settings: SET-2 AML cells viability, CellTiter-Glo luminescence, 48 h; viability: stronger effect = lower value, concentration not given here; note: nearly all actives have a fitted effect of over 35% in size;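 for viability: plate controls were DMSO treated cells for no effect and wells without cells for full effect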
# How it was run: (§1)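 Here, 11-point titrations of each agent were applied to 500 seeded cells and incubated 48 hr; CellTiter-Glo signal, scaled against DMSO and empty wells, was integrated as AUC, then Z-scored within the individual line.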
# [2] = BET inhibitor-based combinations targeting novel dependencies in MECOM-rearranged (r) AML: OCI-AML3 cell line (AID 2202232); settings: Potency: OCI-AML3 viability; note: nearly all actives have a fitted effect of over 35% in size
# How it was run: as §1
# [3] = BET inhibitor-based combinations targeting novel dependencies in MECOM-rearranged (r) AML: MV-4-11 cell line (AID 2202233); note: nearly all actives have a fitted effect of over 45% in size
# How it was run: (§2)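 Normalized to DMSO and empty-well controls, the luminescence data from CellTiter-Glo after 48 hr drug exposure were fitted across 11 concentrations. Reported metrics are area under the dose-response curve and its Z-transformed form.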
# [4] = BET inhibitor-based combinations targeting novel dependencies in MECOM-rearranged (r) AML: HNT-34 cell line (AID 2202234); note: nearly all actives have a fitted effect of over 35% in size
# How it was run: as §2
# [5] = BET inhibitor-based combinations targeting novel dependencies in MECOM-rearranged (r) AML: UCSD-AML1 cell line (AID 2202235); note: nearly all actives have a fitted effect of over 40% in size
# How it was run: as §2
# [6] = BET inhibitor-based combinations targeting novel dependencies in MECOM-rearranged (r) AML: AML-191 cell line (AID 2202236; note: nearly all actives have a fitted effect of over 35% in size)
# How it was run: as §1
# [7] = BET inhibitor-based combinations targeting novel dependencies in MECOM-rearranged (r) AML: AML-194 cell line (AID 2202237; note: nearly all actives have a fitted effect of over 40% in size)
# How it was run: as §1
# Potency is the fitted concentration of half-maximal effect.
Compound,viability [1],Potency [2],Potency [3],Potency [4],Potency [5],Potency [6],Potency [7],Potency [1]
COc1ccc([C@@H]2CC(=O)c3c(O)cc(O[C@@H]4O[C@H](CO[C@@H]5O[C@@H](C)[C@H](O)[C@@H](O)[C@H]5O)[C@@H](O)[C@H](O)[C@H]4O)cc3O2)cc1O,119% (inactive),inactive,inactive,inactive,inactive,inactive,–,–
C[C@@H]1[C@H](O)[C@@H](C)/C=C/C=C/C=C/C=C/C=C/C=C/C=C/[C@H](O[C@@H]2O[C@H](C)[C@@H](O)[C@H](N)[C@@H]2O)C[C@@H]2O[C@](O)(C[C@@H](O)C[C@@H](O)[C@H](O)CC[C@@H](O)C[C@@H](O)CC(=O)O[C@H]1C)C[C@H](O)[C@H]2C(=O)O,112% (inactive),inactive,23500 nM (active),inactive,inactive,inactive,inactive,–
CN(Cc1ccc(/C=C/C(=O)NO)cc1)CC12CC3CC(CC(C3)C1)C2,–,148 nM (active),93.4 nM (active),148 nM (active),132 nM (active),148 nM (active),–,105 nM (active)
CCc1c(-c2ccccc2C)nc2c(C#N)c[nH]n2c1=O,112% (inactive) and 125% (inactive),inactive,inactive,inactive,1.2 nM (active) and inactive,inactive,inactive,–
CC(=O)OCC(=O)[C@@]12OC(C)(C)O[C@@H]1C[C@H]1[C@@H]3C[C@H](F)C4=CC(=O)C=C[C@]4(C)[C@@]3(F)[C@@H](O)C[C@@]12C,105% (inactive),inactive,inactive,inactive,inactive,inactive,–,–
COCCn1c2c([n+](Cc3cnccn3)c1C)C(=O)c1ccccc1C2=O,–,52.5 nM (active),66.1 nM (active),166 nM (active),105 nM (active),148 nM (active),186 nM (active),1180 nM (active)
CC(=O)N1c2ccc(-c3ccc(C(=O)O)cc3)cc2[C@H](Nc2ccc(Cl)cc2)C[C@@H]1C,–,66.1 nM (active),93.4 nM (active),468 nM (active),1320 nM (active),468 nM (active),–,372 nM (active)
COc1cc2c3c(n(CCCNCCO)c(=O)c2cc1OC)-c1cc2c(cc1C3=O)OCO2,–,93.4 nM (active),59 nM (active),59 nM (active),74.2 nM (active),166 nM (active),–,148 nM (active)
COc1cc(OC)cc(N(CCNC(C)C)c2ccc3ncc(-c4cnn(C)c4)nc3c2)c1,–,18600 nM (active),16600 nM (active),2350 nM (active),10500 nM (active),18600 nM (active),18600 nM (active),18600 nM (active)
Nc1ccn([C@@H]2O[C@H](CO)[C@@H](O)[C@H]2O)c(=O)n1,117% (inactive),inactive,16600 nM (active),inactive,inactive,inactive,inactive,–
Cc1ccc(Nc2ncc3c(n2)N(C)C(=O)N(c2cc(NC(=O)c4cccc(C(F)(F)F)c4)ccc2C)C3)cn1,–,263 nM (active),37.2 nM (active),11.8 nM (active),93.4 nM (active),83.3 nM (active),–,934 nM (active)
Fc1cccc(-n2cnc3c(NCc4nc5c(F)c(F)ccc5[nH]4)nc(N4CCOCC4)nc32)c1,–,742 nM (active),263 nM (active),296 nM (active),296 nM (active),166 nM (active),372 nM (active),372 nM (active)
CCCCC(=O)OCC(=O)[C@]1(O)Cc2c(O)c3c(c(O)c2[C@@H](O[C@H]2C[C@H](NC(=O)C(F)(F)F)[C@H](O)[C@H](C)O2)C1)C(=O)c1c(OC)cccc1C3=O,–,590 nM (active),235 nM (active),1860 nM (active),833 nM (active),1660 nM (active),2630 nM (active),4170 nM (active)
C=C1C(=O)O[C@H]2C[C@H](C)C(/C=C/C(C)=O)=CC[C@H]12,–,1180 nM (active),1860 nM (active),3320 nM (active),2090 nM (active),2350 nM (active),–,4680 nM (active)
CC[C@@]1(O)C[C@H](O[C@H]2C[C@H](N(C)C)[C@H](O[C@H]3C[C@H](O)[C@H](O[C@H]4CCC(=O)[C@H](C)O4)[C@H](C)O3)[C@H](C)O2)c2c(cc3c(c2O)C(=O)c2c(O)cccc2C3=O)[C@@H]1C(=O)OC,–,3320 nM (active),742 nM (active),3320 nM (active),2350 nM (active),2950 nM (active),3720 nM (active),3720 nM (active)
